# Test results reported in PubChem BioAssay (NCI).
# Compounds without any hit were thinned out: in the full panel of roughly 83,000, 20% have a hit.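 Method: cells in 96-well plates; compound added at one concentration; 48 h incubation; percent growth measured; values under 10 scored active.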 A number with no mark means an inactive call. The source made the active and inactive calls.
# Assays:
# Test in all cases: NCI-60 one-dose screen, 48 h (100 = growth as untreated, 0 = no growth, -100 = all killed)
# Settings in all cases: 10 µM unless noted
# [1] = tested on: SR leukemia
# [2] = tested on: RPMI-8226 leukemia
# [3] = tested on: OVCAR-8 ovarian
# [4] = tested on: OVCAR-5 ovarian
# [5] = tested on: OVCAR-4 ovarian
# [6] = tested on: SK-OV-3 ovarian
# [7] = tested on: IGROV1 ovarian
# [8] = tested on: HS 578T breast
# [9] = tested on: NCI/ADR-RES ovarian
# [10] = tested on: T-47D breast
# [11] = tested on: BT-549 breast
# [12] = tested on: MDA-MB-435 melanoma
# [13] = tested on: SW-620 colon
# [14] = tested on: MCF7 breast
# [15] = tested on: HCT-116 colon
# [16] = tested on: HCC-2998 colon
# [17] = tested on: KM12 colon
# [18] = tested on: OVCAR-3 ovarian
Compound,growth [1],growth [2],growth [3],growth [4],growth [5],growth [6],growth [7],growth [8],growth [9],growth [10],growth [11],growth [12],growth [13],growth [14],growth [15],growth [16],growth [17],growth [18]
COC1C(O)CC(OC2CC(OC3CC(O[C@@H]4C(=O)c5c(cc6cc(OC7CC(OC8CC(O)C(O)C(C)O8)C(O)C(C)O7)c(C)c(O)c6c5O)CC4[C@H](OC)C(=O)O)OC(C)C3O)OC(C)C2O)OC1C (stereo partly drawn),18%,19%,15.6%,29.3%,44.8%,35.1%,23.7%,23.5%,63%,25.5%,21.4%,28.8%,32%,10.1%,15.4%,38.6%,22.9%,–
CN(C)CCC(CCN(C)C)(C(=O)O)c1ccccc1,110%,99.8%,102%,99.2%,105%,102%,93.7%,111%,112%,–,96.5%,106%,110%,94.1%,–,101%,102%,113%
O=c1oc2c(cnc3ccccc32)cc1-c1cccc(Cl)c1,93%,101%,109%,94%,102%,105%,106%,105%,103%,–,115%,97%,106%,99.2%,105%,109%,110%,–
Cc1nc2sc(C(=O)Nc3ccccn3)c(N)c2cc1C(C)O (stereo not drawn),15.2%,94.5%,92.5%,77.9%,81%,65.2%,70.4%,74.7%,74.2%,–,85.1%,-31.6% (active),48.8%,29.6%,48.1%,74.8%,37.5%,–
COCCOC(C)C(/C=N/NC(N)=S)=N/NC(N)=S (stereo not drawn),53.2%,36.2%,57.1%,97.7%,9.81% (active),93.3%,21.2%,83.3%,52.7%,28.7%,90.1%,87.4%,61.7%,19.2%,6.21% (active),–,92.2%,–
O=CCCCOCc1ccccc1,–,–,103%,101%,98.6%,99.9%,101%,92.9%,97.4%,102%,103%,107%,100%,91.7%,105%,94.2%,102%,110%
O=C1Nc2ccc(Cl)cc2/C1=C/c1ccc[nH]1,–,101%,102%,83.7%,44.3%,117%,58.2%,114%,112%,13%,48.7%,96.5%,112%,16.2%,87.1%,65.8%,13.5%,90.5%
c1ccc(-c2ccc3c(c2)C2(CCNCC2)CN3)cc1,–,97.5%,99.2%,98.1%,91.5%,79.4%,73%,93.6%,94.3%,80.3%,99.3%,106%,93.6%,80.2%,87.1%,103%,87.7%,86.2%
Cn1cc(-c2nonc2-c2c[nH]c3ccccc23)c2cc(Br)ccc21,–,40.6%,45%,49%,49.6%,49.8%,43%,59.1%,29.3%,14.5%,47.1%,2.49% (active),23.9%,19.6%,25.6%,43.4%,17.7%,33.5%
